Screen size: about 290,000 compounds; about 27,000 (9.3%) were called active. The list comes from a sample in which actives are over-represented; it also holds similar structures and randomly drawn compounds. Values without a mark were called inactive. Rule as the data show it: active = inhibition mostly above about 28% (no sharp cut-off); inactive = mostly below about 43%.
Assay: A qHTS for Small Molecule Inhibitors of Shiga Toxin; also: 0% is about no effect
Details: Vero cells, Shiga toxin protein synthesis inhibition reporter; at 38.7 µM, hits give high values
In the case of `Cc1c(Br)c([N+](=O)[O-])nn1CC(=O)Nc1sc2c(c1C(=O)OC(C)C)CCC(C)C2` (stereo not drawn), the inhibition was -7.24%.
In the case of `COc1ccc(NC(=O)C2C3CCC(O3)C2C(=O)O)cc1OC` (stereo not drawn), the inhibition was -5.78%.
In the case of `CC1(C)CC(=O)C2=C(C1)Nc1cc(C(=O)c3ccccc3)ccc1NC2c1ccccn1` (stereo not drawn), the inhibition was -5.56%.
`O=C(Nc1ccc(F)cc1)c1cccnc1N1CCOCC1` gave an inhibition of 28.6%.
Compound `C/C(=N/OC(=O)c1ccc(Br)cc1)c1ccc(C)cc1` has an inhibition of 6.54%.
Compound `CCOC(=O)C1(Cc2cccc(OC)c2)CCN(C(C)COC)CC1` (stereo not drawn) has an inhibition of -0.932%.
`CNC(=O)n1ccc(C(=O)N2CCCCC2)n1` showed an inhibition of -5.37%.
`CCOC(=O)Cc1csc(SCc2cc(=O)oc3cc(O)ccc23)n1` showed an inhibition of -5.09%.
`Cc1nc2ccccc2n1CC(O)c1ccccc1` (stereo not drawn) showed an inhibition of -2.2%.
`COc1cccc(N(CC(=O)NCc2ccccc2)C(=O)CCC(=O)Nc2nccs2)c1` gave an inhibition of -2.69%.
In the case of `COc1ccc(NC(=O)CSc2nc(C)cs2)cc1`, the inhibition was 66.4% (active).
In the case of `CCN(CC)S(=O)(=O)c1cc(C(=O)Nc2ccccn2)ccc1C`, the inhibition was 119% (active).
In the case of `CCOc1ccc(C(O)Cc2nc3ccccc3n2C)cc1` (stereo not drawn), the inhibition was 61.7% (active).
With `Cc1cccc(OCC(=O)Nc2ccc(NC(=O)c3ccco3)c(C)c2)c1` the inhibition was -4.8%.
`COc1ccc(C2c3[nH]c4ccccc4c3C[C@H]3C(=O)N(CC(C)C)CC(=O)N23)c(OC)c1` (stereo partly drawn) showed an inhibition of -6.17%.
`O=C(NNc1ncnc2c1cnn2-c1ccccc1)c1ccco1` showed an inhibition of 35.5%.
In the case of `Brc1ccc(-c2nnc(-c3ccccc3)o2)o1`, the inhibition was 71.5% (active).
With `COC(=O)c1sc(-c2ccc(C(C)(C)C)cc2)cc1NC(=O)/C=C/C(=O)O` the inhibition was 108% (active).
For `CC(CN1CCOCC1)OC(=O)c1ccc(Cl)cc1Cl` (stereo not drawn), the inhibition was 38.1%.
Work on `Cc1nc2nc(C)c(NS(=O)(=O)c3ccc(C(C)(C)C)cc3)c(=O)n2[nH]1` yielded an inhibition of -4.52%.
`CC1(C)c2[nH]c3ccccc3c2C[C@H]2C(=O)N(N)CC(=O)N21` showed an inhibition of 11.8%.
With `O=[N+]([O-])c1ccc(N(CCO)Cc2ccccc2)c([N+](=O)[O-])c1` the inhibition was 6.65%.
In the case of `Cc1ccc2nc(-c3ccncc3)cc(C(=O)Nc3ccncc3)c2c1`, the inhibition was 11.4%.
`COc1ccc(NC(=O)C(C)N2c3cccc4cccc(c34)S2(=O)=O)c(OC)c1` (stereo not drawn) showed an inhibition of -11.7%.
With `COc1cc(NC(=O)c2cccs2)ccc1NC(=O)c1ccccc1Cl` the inhibition was 39.7%.
With `Cc1cccc(Nc2nc(-c3ccccc3)cs2)n1` the inhibition was 150% (active).
`COc1ccc(S(=O)(=O)NCCOc2ccccc2)cc1F` showed an inhibition of 21%.
Work on `CCSc1ccccc1C(=O)Nc1ccc2c(c1)OCO2` yielded an inhibition of 45.1%.
For `COC1=C/C(=C/c2c(N)n3nc(CC(=O)N4CCOCC4)sc3nc2=O)C=CC1=O`, the inhibition was -2.63%.
Compound `O=C(N/N=C/c1ccco1)c1ccc(NC(=O)C2CC2)cc1` has an inhibition of -2.21%.
With `CNC(=O)C(=O)N/N=C/c1ccccn1` the inhibition was 35.4%.
Compound `N#C/C(=C1/CCCN1)c1ccccn1` has an inhibition of -5.25%.
With `Cc1nn(-c2ccccc2)c(C)c1C(=O)OCC(=O)NC(=O)NC1CCCCC1` the inhibition was -5.78%.
Compound `C[C@@H]1CC[C@@]2(OC1)O[C@H]1C[C@H]3[C@@H]4CC=C5C[C@@H](O)[C@H](O)C[C@]5(C)C4CC[C@]3(C)[C@H]1[C@@H]2C` (stereo partly drawn) has an inhibition of -6.76%.
In the case of `Cc1ccc(NC(=O)c2ccn(C(=O)Nc3ccccc3)n2)c(C)c1`, the inhibition was 92.2% (active).
Compound `C/C(=N/NC(=O)c1ccncc1)c1ccc2c(c1)OCO2` has an inhibition of 1.65%.
In the case of `O=C(Cc1ccccn1)c1ccc(O)cc1O`, the inhibition was -4.76%.
Work on `CCCOC(=O)C1=C(C)NC2=C(C(=O)C(C(=O)OC)C(C)C2)C1c1ccc(N(C)C)cc1` (stereo not drawn) yielded an inhibition of 16.2%.
For `Cc1cccc(C(=O)Nc2ccc(C(=O)/C=C/c3cccs3)cc2)c1`, the inhibition was 99.7% (active).
Compound `COC(=O)c1ccc(NC(=O)c2cc3c(CO)cnc(C)c3oc2=Nc2cccc(C(N)=O)c2)cc1` has an inhibition of -1.8%.
In the case of `C=CCCN(C(Cc1ccccc1)C(=O)OC)S(=O)(=O)c1cc(Br)ccc1Br` (stereo not drawn), the inhibition was 2.22%.
With `COc1ccc(OCc2cn3c(C)cc(C)nc3n2)cc1` the inhibition was 48.1% (active).
With `CC(C)(C)C1CCc2c(sc3nc(SCC(N)=O)nc(N)c23)C1` (stereo not drawn) the inhibition was 42.9% (active).
With `Cc1cc(C(=O)NCCCc2ccccc2)no1` the inhibition was 35.8% (active).
For `Cn1c(=O)[nH]c(=O)c2c1[nH]c(=S)n2Cc1ccccc1`, the inhibition was -6.6%.
With `CCCCCCOC(=O)NCC(O)c1ccccc1` (stereo not drawn) the inhibition was 85.6% (active).
`O=C(NCc1ccccc1)C(c1ccccc1)N(C(=O)c1csnn1)c1ccc(F)cc1` (stereo not drawn) gave an inhibition of -3.73%.
`CC(C)CCn1c(=O)c2c(nc3n2CCCN3Cc2ccccc2)n(C)c1=O` gave an inhibition of -11.9%.
`CC(C(=O)NC1CCS(=O)(=O)C1)N1C(=O)/C(=C/c2ccc(Cl)cc2)SC1=S` (stereo not drawn) showed an inhibition of -2.44%.
`Cc1ccc(/C=N/NC(=O)Cn2nc(C)c(Br)c2C)o1` showed an inhibition of -6.63%.
For `CCNS(=O)(=O)c1ccc(NC(=O)c2cncc(Br)c2)cc1`, the inhibition was -9.77%.
With `CC(Oc1cc2oc(=O)c3c(c2cc1Cl)CCCC3)C(=O)NCc1ccncc1` (stereo not drawn) the inhibition was -3.65%.
`COc1ccc(CNC(=O)C(C)n2nc(C)c3c(C)n(-c4ccccc4)nc3c2=O)c(OC)c1` (stereo not drawn) showed an inhibition of -6.6%.
For `O=C(c1ccc(S(=O)(=O)N2CCCC2)cc1)N1CCN(c2ccccc2F)CC1`, the inhibition was -13.1%.
For `COc1cc(NC(=O)c2ccc3c(c2)OCO3)ccc1NC(=O)c1cccs1`, the inhibition was 55.9% (active).
`Cc1cc(C(=O)NC2CCCc3c2cnn3-c2cccc(C)c2C)c(C)o1` (stereo not drawn) showed an inhibition of 3.44%.
With `CCCCNC(=O)C1CCC(=O)N1CCc1ccccc1` (stereo not drawn) the inhibition was 2.74%.
`N#CCC(=O)NC1CCC(CC2CCC(NC(=O)CC#N)CC2)CC1` (stereo not drawn) gave an inhibition of -8.84%.
For `O=C(Nc1cccnc1Cl)c1cc(-c2cccc(Cl)c2)on1`, the inhibition was -1.68%.
`NC(=O)c1cc(-c2cccnc2)nc2ccc(Br)cc12` showed an inhibition of 20%.
Compound `COCCNC(=O)COc1ccc(N(C)S(=O)(=O)c2ccc3ccccc3c2)cc1` has an inhibition of -8.35%.
For `CCOc1ccccc1NC(=O)Cn1nnc(C(=O)NCc2cccs2)c1N`, the inhibition was -4%.
Work on `COc1ccccc1OCC(O)CN1CCOCC1` (stereo not drawn) yielded an inhibition of -3.66%.

From PubChem BioAssay AID2315 (National Center for Advancing Translational Sciences (NCATS), 2010)
